Reference: PubChem BioAssay AID686971 (National Center for Advancing Translational Sciences (NCATS), 2013)
Hit rate of the full screen: of about 360,000 compounds, about 7,500 (2.1%) were called active. Roughly 8% stayed inconclusive and do not appear here. The sample as a whole holds a higher share of actives than the screen did. Values without a mark were called inactive. Calls come from the whole dose curve; as a rule, active = well fitted cell-killing curve with a large enough effect; inconclusive = small, poorly fitted or top-dose-only effect, or effect the other way, or another doubt; inactive = no such curve, though single readings can be large or run the other way.

Assay: qHTS for induction of synthetic lethality in tumor cells producing 2HG: qHTS for the HT-1080-IDH1KD cell line;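 for activity, negative = toxicity: 0% = DMSO wells and -100% = cell-free medium wells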
Conditions: HT-1080 IDH1 knockdown viability, ATP luminescence, 48 h; series mostly up to 46.1 µM; activity, negative = toxicity: at the top concentration
How it was run: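 Cytotoxicity counter-line: IDH1KD HT-1080, 48 h, CellTiter-Glo. Curves classed by r2, magnitude and activity.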
Potency is the fitted concentration of half-maximal effect.

Row | Structure (SMILES) | activity, negative = toxicity | Potency
1 | Nc1cc(=O)c2[nH]cnc2[nH]1 | -25.5% | –
2 | Cc1ccc2nc(-c3ccncc3)cc(C(=O)Nc3ccc4c(c3)OCCO4)c2c1 | – | 9.2 µM (active)
3 | Cc1ccc(S(=O)(=O)N2[C@@H](Cc3ccccc3)CO[C@H]2CC(=O)OCc2ccccc2)cc1 | -15.2% | –
4 | O=C(CSc1ccccc1)Nc1nnc(/C=C/c2ccccc2)s1 | – | 18.4 µM (active)
5 | CCN(c1ccccc1)S(=O)(=O)c1ccc(C(=O)Nc2nccs2)cc1 | 10% | –
6 | CN1CCN(c2ccc3c(c2)OC[C@H](Cc2ccccc2)NS3(=O)=O)CC1 | 5.51% | –
7 | Cc1ccc(Cn2c(C)c(C(=O)NCc3ccccc3C(F)(F)F)sc2=O)cc1 | 5.39% | –
8 | OC[C@H]1O[C@@H](c2nc(-c3nc(-c4ccc(F)cc4)no3)cs2)[C@H](O)[C@@H](O)[C@H]1O | 9.85% | –
9 | CCN(CC)C(=O)N(CC)Cc1ccccc1 | 2.96% | –
10 | CCOCc1nnc(NC(=O)CSc2ccc(C)cc2)s1 | 13.4% | –
11 | CNc1cncc(-c2cccc(C(=O)N3CCOCC3)c2)n1 | 7.17% | –
12 | C[C@H]1CN([C@@H](C)CO)C(=O)CCCn2nncc2CO[C@@H]1CN(C)Cc1ccc(Oc2ccccc2)cc1 | -5.96% | –
13 | CC(C)(C)NC(=O)NC(=O)COC(=O)Cc1ccc(Cl)cc1Cl | -14.2% | –
14 | CC(C)c1ccc(CC(=O)N2CCC2(C)C(=O)NS(=O)(=O)c2ccc(C(C)(C)C)cc2)cc1 (centres undefined) | 6.81% | –
15 | Cc1c(CCO)c(=O)n(-c2ccccc2)n1S(=O)(=O)c1ccc(F)cc1 | -14.4% | –
16 | CCc1nc2c(OCc3ccc(Cl)cc3Cl)cccn2c1N(C)C(=O)C(C)C | – | 16.4 µM (active)
17 | CCCC(=O)Nc1ccc2c(c1)nc1n2CCSC1 | 25.5% | –
18 | Cc1ccc(NC(=O)c2cccs2)cc1S(=O)(=O)N(C)C | 11.2% | –
19 | CCOc1cccc(-n2nnnc2-c2ccc(OC)cc2)c1 | – | 4.61 µM (active)
20 | CC1(C(=O)Nc2cccc3cccnc23)CCN1C(=O)CCC1CCCC1 (centres undefined) | -9.67% | –
21 | Cc1nc2c(OCc3ccc(Cl)cc3Cl)cccn2c1N(C)CC1CC1 | – | 14.6 µM (active)
22 | OCCN1CCN(c2ncnc3c2ncn3[C@H]2CN(Cc3ccco3)C[C@@H](CO)O2)CC1 | 20.7% | –

Row | Structure (SMILES) | activity, negative = toxicity | Potency
23 | CCOC(=O)N1CCN(C(=O)C2CCN(S(=O)(=O)c3cc(Cl)ccc3OCC)CC2)CC1 | 1.79% | –
24 | Cc1cccc2cc3c(N)c(C(=O)N4CCCc5ccccc54)sc3nc12 | – | 2.31 µM (active)
25 | CCN(CC)CCn1c2ccc(Cl)cc2c2nc(C)sc21 | -0.98% | –
26 | Cc1ccc(S(=O)(=O)N2CCN(CC(=O)N/N=C/c3cc([N+](=O)[O-])ccc3Cl)CC2)cc1 | -9.62% | –
27 | COc1ccc(NC(=O)/C(C#N)=C\c2cc(OC)c(OCc3ccc(C(=O)O)cc3)cc2Br)cc1 | 10.1% | –
28 | C#Cc1cc(N2CCN(C(=O)c3ccoc3)CC2)n2nc(-c3cccc(Cl)c3)cc2n1 | – | 9.2 µM (active)
29 | COc1cccc(NC(=O)C2(C)CCN2C(=O)CCC2CCCC2)c1 (centres undefined) | -5.46% | –
30 | CCCc1cc(=O)[nH]c(SCC(=O)c2c(N)n(CC(C)C)c(=O)n(C)c2=O)n1 | – | 3.26 µM (active)
31 | CCOC(=O)C(C(=O)c1ccccc1)C(c1ccccc1)c1nccc2ccccc12 (centres undefined) | -3.68% | –
32 | Cc1noc(C)c1-c1ccc(C(=O)NCc2ccncc2)c2occc12 | -15.1% | –
33 | CCCCC(=O)NC(c1ccc(OC)c(OC)c1)c1ccc2cccnc2c1O (centres undefined) | – | 2.91 µM (active)
34 | CCCc1cc(=O)[nH]c(SCC(=O)c2cc(C)n(CCC)c2C)n1 | 2.35% [at 9.24 µM] | –
35 | C=CCn1c(Cn2nnc3ccccc32)nnc1SCC(=O)N/N=C/c1cc(Br)cc(OC)c1O | 6.3% | –
36 | CCc1ccccc1NC(=O)[C@@H]1CCC(=O)N1C1OC(=O)c2c1ccc(OC)c2OC (some centres undefined) | -3.7% | –
37 | CCOc1ncccc1C(=O)Nc1ccc2c(c1)OCCO2 | -8.79% | –
38 | CC(C)c1ccc(NC(=O)[C@@H](NC(=O)N2CC(=O)Nc3ccccc32)C(C)C)cc1 | – | 13 µM (active)
39 | CCc1oc(-c2ccc(OC)cc2)c(C(=O)OCCCCCO)c1C(C)OCCO (centres undefined) | -13.9% | –
40 | CNS(=O)(=O)c1ccc2c(c1)[nH]c(=S)n2C | -8.8% | –
41 | COc1ccc(/C=N/Nc2cc(N3CCOCC3)nc(C)n2)c(OC)c1 | -0.735% | –
42 | COc1cc(CCN=Cc2ccccc2O)c([N+](=O)[O-])cc1OC | 20.8% | –
43 | COc1cc2ccccc2cc1C(=O)N1CCOCC1 | 2.75% | –
44 | CC(C)(C)C(=O)Cn1c(NCCO)nc2ccccc21 | 2.2% | –

Row | Structure (SMILES) | activity, negative = toxicity | Potency
45 | CCC(C)(C)c1ccc(OCC(=O)N(C)C)c(C(C)(C)CC)c1 | – | 20.6 µM (active)
46 | NS(=O)(=O)c1ccc(NC(=O)CSc2nnc3c(n2)[nH]c2ccccc23)cc1 | 0.787% | –
47 | O=[N+]([O-])c1ccc(CN2CC(N3CCC(c4ccccc4)CC3)CS2(=O)=O)cc1 (centres undefined) | -9.12% | –
48 | Cc1c(CCO)c(=O)[nH]n1C(=O)c1c(F)cccc1F | – | 6.31 µM (active)
49 | CCN1CCN(CC(=O)Nc2sc3c(c2C#N)CCC3)CC1 | 14.3% | –
50 | Cc1ccc(S(=O)(=O)N(C)C2(C)CCS(=O)(=O)C2)cc1 (centres undefined) | -16.1% | –
51 | Cn1c(Nc2ccc(F)cc2)nc2cc(-c3ccsc3)sc2c1=O | -11.4% | –
52 | COc1cccc(C(O)c2nc(-c3ccc(C)c(C)c3)cs2)c1 (centres undefined) | -24.1% | –
53 | Cc1[nH]c2ccccc2c1C(=O)C(=O)NCc1nnnn1-c1cccc(F)c1 | 0.987% | –
54 | COC(=O)c1ccc(NC(=O)Nc2ccc(C)cc2)cc1 | 4.54% | –
55 | OCCCNc1nccc(-c2cc(Nc3cccc(Cl)c3)ncn2)n1 | -29.6% | –
56 | COC(=O)c1ccc(NCC(=O)c2ccccc2)cc1 | -4.43% | –
57 | N#C/C(=C(/O)COC(=O)COc1ccc(Cl)cc1)c1nc2ccccc2[nH]1 | 25.4% | –
58 | CCc1nc(C)cn1S(=O)(=O)c1cc(OC)c(C)cc1C | -17.7% | –
59 | C/C(=N\NC(=O)c1ccoc1C)c1ccccc1O | – | 13 µM (active)
60 | Cc1occc1C(=O)NNC(=S)NCC(C)C | 2.42% | –
61 | O=c1c2c3c(sc2n(CCN2CCCC2)c(=O)n1Cc1ccccc1)CCCCC3 | -0.168% | –
62 | COc1cc(NC(=O)c2cc(-c3ccc(F)cc3OC(C)C)n[nH]2)cc(OC)c1OC | -47.9% | –
63 | CCN1CCC2(CC1)N=C(c1ccc(F)cc1)C(=S)N2C(=O)c1ccc(C)cc1 | – | 23.1 µM (active)
64 | COc1ccc(Cn2c(=O)oc3ccccc32)cc1 | -0.0287% | –
